Source: PubChem BioAssay
Most compounds without a hit are left out; they make up all but 1.2% or so of the library.
PGK inhibitor: blocks T. brucei phosphoglycerate kinase; PGK/GAPDH coupled, Kinase-Glo luminescence, 60 min; AID 602233; 380,000 tested, 0.043% active; P07378; Potency, µM (top dose mostly 57.5 µM), hits mostly inhibitors; further: nearly all actives have a fitted effect of over 60% in size
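Recombinant glycosomal PGK reaction used 1,3-bisphosphoglycerate generated in-well by GAPDH (100nM final) in 100mM TEA pH 7.6, 5mM MgCl2, 0.01% Tween-20. After 60 minutes at room temperature, ATP was read by Kinase-Glo Plus luminescence end-point.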
PI5P4Ka inh: inhibitors of human PI5P4K alpha. max response, %. PI5P4Kalpha enzyme, ADP-Glo luminescence, 60 min; stronger effect = lower value. 330,000 tested, 1.2% active; active means max response of -50% or lower; inconclusive means between -30% and -50%; inactive means -30% or higher; further: value at the top dose of about 77 µM
Target sequence (P48426 whole entry, looked up): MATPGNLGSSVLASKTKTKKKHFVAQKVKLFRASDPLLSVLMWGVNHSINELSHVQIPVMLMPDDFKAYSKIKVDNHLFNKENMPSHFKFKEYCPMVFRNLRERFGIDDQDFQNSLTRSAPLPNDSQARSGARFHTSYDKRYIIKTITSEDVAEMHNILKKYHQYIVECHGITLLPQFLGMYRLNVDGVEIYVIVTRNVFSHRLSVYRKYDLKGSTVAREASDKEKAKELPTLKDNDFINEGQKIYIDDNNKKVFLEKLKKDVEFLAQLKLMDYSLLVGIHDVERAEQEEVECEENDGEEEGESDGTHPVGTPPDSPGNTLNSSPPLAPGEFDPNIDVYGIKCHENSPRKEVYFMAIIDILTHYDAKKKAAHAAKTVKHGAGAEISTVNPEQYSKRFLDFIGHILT
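Reactions run in 0.038 M HEPES pH 7.4, 0.28 mM EGTA, 0.1% CHAPS and 5% DMSO, with PI5P4Kalpha, substrate, compound and 5 microM ATP final, one hour at room temperature. Readout is ADP-Glo luminescence.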
RGS12 GoLoco inh: blocks human Gai1 binding to RGS12 GoLoco peptide, red readout | 230,000 tested, 0.44% active | Gai1:RGS12 GoLoco peptide FP, rhodamine, 10 min | Potency, µM (top dose mostly 61.6 µM), hits mostly inhibitors | AID 880 | P63096; active means well fitted inhibition curve with a large enough effect, not every such curve was filed as active; inactive means no such curve, though single readings can be large or run the other way; further: nearly all actives have a fitted effect of over 30% in size
PI4K2A inh: blocks human PI4K2A kinase activity; purified PI4K2A, ADP-Glo luminescence, 1 h; stronger effect = lower value; 420,000 tested, 0.13% active; activity change, negative = inhibition, % at 76.9 µM; AID 1346378; Q9BTU6; in the data active means activity change below about -50%; inconclusive means mostly about -30% to -49%
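In this quantitative HTS, ADP production by PI4K2A was quantified luminescently after 1 h at ambient temperature; 100 microM adenosine served as plate-quality control.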
GCN5L2 inh: inhibitors of human GCN5L2 histone acetyltransferase; Potency, µM (highest dose often 58.9 µM), hits mostly inhibitors; 390,000 tested, 0.21% active; GCN5L2 HAT assay, ThioGlo1 CoA-SH fluorescence; AID 504327
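GCN5L2 (20nM final) in 50mM HEPES, 0.1mM EDTA pH 7.5, 0.01% Tween-20 was preincubated 15 min at room temperature with compound, then given ThioGlo1 (50uM), H3(1-25) peptide (75uM) and acetyl-CoA (70uM); CoA-thiol fluorescence (Ex340/Em540) was read at 0 and 20 min.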
Pin1 inh: inhibitors of human Pin1; Q13526; Pin1 FP peptide displacement, HiFluor488, 10 min; Potency, µM (series often up to 115 µM), hits mostly inhibitors; 390,000 tested, 0.009% active; active means well fitted inhibition curve with a large enough effect in the polarisation, with a control signal flat, not every such curve was filed as active; inconclusive means small, poorly fitted or top-dose-only effect, or effect the other way, or a change in a side signal; inactive means no such curve, though single readings can be large or run the other way; the % refers to the polarisation
Target sequence (Q13526 whole entry, looked up): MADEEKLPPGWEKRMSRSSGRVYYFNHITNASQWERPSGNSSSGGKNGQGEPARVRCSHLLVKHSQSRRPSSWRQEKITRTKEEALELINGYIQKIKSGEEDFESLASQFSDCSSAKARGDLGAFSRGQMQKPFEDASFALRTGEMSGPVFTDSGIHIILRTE
Hits are given with their value; . = inactive; ? = inconclusive; / = not tested or not shown; [ ] = remark or other dose. Unless noted, the call rests on the fitted dose curve; in most records, active means well fitted curve in the direction sought with a large enough effect; inconclusive means small, poorly fitted or top-dose-only effect, or another doubt; inactive means no such curve, though single readings can be large; an effect the other way counts as inactive or inconclusive.

SMILES	PGK inhibitor	PI5P4Ka inh	RGS12 GoLoco inh	PI4K2A inh	GCN5L2 inh	Pin1 inh
CCNC(=O)c1cc(S(=O)(=O)N(C)C)c(Cl)cc1Cl	.	.	.	.	.	.
Cc1cccc(Nc2nnc(SCC(=O)c3ccc(O)cc3O)s2)c1	.	.	/	.	.	.
COc1cc(OC)c2c(=O)c(O)c(-c3ccc(OC)c(OC)c3)oc2c1	/	/	.	/	.	/
CC1CCCC(C)N1/N=C/c1ccc([N+](=O)[O-])cc1 (stereo unspecified)	.	.	/	.	.	.
CCCCN(CCCC)CCCNC(=O)C1CC(c2cc(C(F)(F)F)cc(C(F)(F)F)c2)=NO1 (stereo unspecified)	.	.	/	-66	/	.
Cc1nc(N)nc(Nc2ccc(C#N)cc2)c1Br	.	.	.	.	.	.
CN(C)C(=O)c1cccc(-c2cnc3c(NC=O)cc(-c4ccccc4Cl)cn23)c1	/	-65	/	.	/	/
CC(C)CS(=O)(=O)C1=NSC2=NC(=O)/C(=C\c3ccc(OC(=O)c4ccco4)cc3)C(=N)N21	.	-86	/	.	.	.
O=C(CSc1nnc(CCc2ccccc2)n1-c1ccc(Cl)cc1)c1ccccc1	.	-50	.	.	.	.
CCOC(=O)c1cc2n(c1/N=C/N(C)C)-c1ccccc1C2=O	/	/	25µM	.	.	?
O=C(CN1C(=O)CCC1=O)Nc1nc2c(F)cc(F)cc2s1	.	.	/	.	/	?
Cc1occc1C(=O)N/N=C/c1ccc(-c2ccccc2)cc1	?	.	/	-77.9	.	?
C#CCOCCOCCOCCNc1nc(N2CCN(C(=O)CCCCCCCCCCNC(=O)[C@H](CO)n3cc(CCCSC)nn3)CC2)nc(N2CCN(C(=O)CCCCCCCCCCNC(=O)[C@H](CCCCN)n3cc(CCO)nn3)CC2)n1	.	-51	/	.	.	?
CCN(CC)C(=O)CSc1nc2ccccc2c(=O)n1-c1cccc(OC)c1	.	.	.	.	.	.
N/C(=N\OC(=O)c1ccc2ccccc2c1)c1ccncc1	.	.	.	.	.	.
Cc1nccn1CCc1nc(N)nc(N)n1	.	/	.	.	.	.
CCS(=O)(=O)C1=NN2C(=N)/C(=C\c3ccc(OC(=O)c4ccco4)cc3)C(=O)N=C2S1	.	.	/	.	.	.
CCOc1ccc(C2C(C#N)=C(N)SC(N)=C2C#N)c(OCC)c1	.	-63	.	.	.	?
O=C(CCCCn1ccc(=O)[nH]c1=O)Nc1ccc(C(=O)O)c(O)c1	.	-71	/	.	/	.
CCC(=O)NC(c1ccccc1OC)c1ccc2cccnc2c1O (stereo unspecified)	/	/	.	.	.	?
O=C(NC(=S)N1CCCC1)c1ccc(Cl)cc1	.	.	/	.	.	.
Cc1cc(=O)oc2cc(NC(=O)CC(N)C(=O)O)ccc12 (stereo unspecified)	/	/	/	/	.	/
O=C(NCc1ccc(Cl)cc1)C1CCN(S(=O)(=O)N2CCOCC2)CC1	.	.	.	.	.	.
CC(=O)Oc1ccc(C(=O)COC(=O)CNC(=O)COc2ccccc2C)cc1	/	/	/	/	/	.
[C-]#[N+][C@H](O[C@@H]1O[C@H](CO)[C@@H](O)[C@H](O)[C@H]1O)c1ccccc1	.	.	/	.	/	.
SMILES	PGK inhibitor	PI5P4Ka inh	RGS12 GoLoco inh	PI4K2A inh	GCN5L2 inh	Pin1 inh
CC(C)=CC(=O)OCC(=O)Nc1ncc(Cl)c(C)c1Cl	.	/	.	.	.	.
CCCCN(C(=O)CSc1nnc(Nc2ccc(C)c(C)c2)s1)c1c(N)n(Cc2ccccc2)c(=O)[nH]c1=O	.	-69	.	.	.	.
CC(/C=N/n1c(-c2cc(C)[nH]n2)n[nH]c1=S)=C\c1ccco1	.	-51.5	.	.	.	?
COc1ccc(OC)c(N2C(=O)[C@@H]3C(c4ccccc4Cl)=NO[C@@H]3C2=O)c1	13µM	-66	.	.	.	/
COc1cc(C2SC(C)C(=O)N2CCc2ccccc2)cc(OC)c1OC (stereo unspecified)	.	.	.	.	.	.
O=C(NCCO)c1ccc2nc(-c3ccco3)c(-c3ccco3)nc2c1	.	.	.	?	.	/
CCOC(=O)Nc1ccc2c(c1)nc(CN1CCN(C(C)=O)CC1)n2C	.	/	.	.	.	.
CCOC(=O)C1=C(O)c2ccccc2C(=O)/C1=C\c1ccc(C)cc1	.	-56	.	.	.	.
O=C(COc1ccc([N+](=O)[O-])cc1)Nc1nnc(-c2cccnc2)s1	.	-66	.	.	?	?
CNc1oc(Cc2ccccc2)nc1S(=O)(=O)c1ccccc1	.	-85	.	.	.	/
O=C(NCc1ccccc1F)Nc1nnc([C@H]2C[C@H](O)[C@@H](CO)O2)s1	/	.	/	.	/	/
Cc1noc(C)c1-c1nc(CSc2ccccc2)no1	.	.	.	.	.	.
O=C(O)CC(CCc1ccccc1)OC1OC(CO)C(O)C(O)C1O (stereo unspecified)	?	-68	.	?	.	?
Cc1ccccc1NC(=O)OC1CCC12CCCCC2 (stereo unspecified)	/	/	/	.	/	/
CC(=O)Nc1ccc(C2CC(c3ccc(Cl)cc3)=NN2c2ccccc2)cc1 (stereo unspecified)	.	.	/	.	32µM	.
O=C(NC(=S)Nn1cnnc1)c1ccc(F)cc1Cl	.	-54	/	.	.	.
CNc1cc2c(cc1S(=O)(=O)Nc1ccc(C)c(C)c1)CCC(=O)N2	/	/	/	/	/	.
CCCc1cc(-c2n[nH]c(C)c2-c2ccc(C(=O)OCC)o2)c(O)cc1O	.	/	.	.	.	?
COc1cccc(OC)c1-c1nn2c(-c3cc(-c4ccccc4)n[nH]3)nnc2s1	.	-66	.	.	.	?
Cc1ccc(NC2C(=O)NC(=O)NC2=O)cc1	.	.	/	-59	/	.
N#Cc1c(N)n(-c2ccccc2)c(=O)c2cc([N+](=O)[O-])ccc12	.	.	.	.	.	?
CCOC(=O)C1=C(C)N=c2s/c(=C/c3cccc([N+](=O)[O-])c3O)c(=O)n2C1c1ccccc1 (stereo unspecified)	.	-55	/	.	.	/
